Screening data deposited in PubChem BioAssay by National Center for Advancing Translational Sciences (NCATS).
BRCA1 expr up = increases BRCA1 expression; Potency, µM (highest dose often 46.1 µM), actives largely listed as activators; hit rate 1.1% among 380,000; MCF7-BRCA1-FFLuc reporter, luminescence, 48 h; response scale: scaled: vehicle 0%, 10 µM genistein 100%; AID 624202; note: nearly all actives have a fitted effect of over 80% in size
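Quantitative HTS in MCF7 cells stably reporting BRCA1 expression via firefly luciferase. Compound treatment lasts 48 h at 37 °C in phenol-red free MEM. Activation is expressed relative to genistein at 10 microM and DMSO.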
HEK293 tox = cytotoxicity counter-screen for GLP-1 receptor inverse agonists. HEK293 cAMP-luciferase reporter cells, luminescence, 24 h. Potency, µM (highest dose often 38.3 µM), usual class: inhibitors. hit rate 0.13% among 410,000. AID 624418;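 note: loss of luciferase light is scored as toxicity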
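Seeding density was 200 cells/uL; after overnight-length (12 h) culture, 23 nL compounds went on for 24 h at 37 °C. Readout used a luciferase detection reagent, luminescence taken after 12 min at room temperature.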
Mito fusion yeast = blocks mitochondrial division or promotes mitochondrial fusion | S. cerevisiae fusion-defective mutant growth rescue, CellTiterGlo 48 h | Potency, µM (highest dose often 46.1 µM), actives largely listed as activators | hit rate 0.23% among 320,000 | AID 485298; note: nearly all actives have a fitted effect of over 45% in size
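Growth-rescue viability read-out: after 48 h at the non-permissive 37C in glycerol/ethanol YPEG, yeast mitochondrial fusion mutants are measured by CellTiterGlo luminescence; compounds (23 nl pinned per well) restoring growth score as division inhibitors or fusion activators.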
GLP1R ag = agonists of human GLP-1 receptor. Potency, µM (highest dose often 45.6 µM), most hits filed as activators. AID 624172. P43220. hit rate 0.007% among 380,000. HEK293 GLP-1R CRE-luciferase, luminescence, 4-6 h; cells express a hypersensitive GLP-1R form
Target sequence (P43220 whole entry, looked up): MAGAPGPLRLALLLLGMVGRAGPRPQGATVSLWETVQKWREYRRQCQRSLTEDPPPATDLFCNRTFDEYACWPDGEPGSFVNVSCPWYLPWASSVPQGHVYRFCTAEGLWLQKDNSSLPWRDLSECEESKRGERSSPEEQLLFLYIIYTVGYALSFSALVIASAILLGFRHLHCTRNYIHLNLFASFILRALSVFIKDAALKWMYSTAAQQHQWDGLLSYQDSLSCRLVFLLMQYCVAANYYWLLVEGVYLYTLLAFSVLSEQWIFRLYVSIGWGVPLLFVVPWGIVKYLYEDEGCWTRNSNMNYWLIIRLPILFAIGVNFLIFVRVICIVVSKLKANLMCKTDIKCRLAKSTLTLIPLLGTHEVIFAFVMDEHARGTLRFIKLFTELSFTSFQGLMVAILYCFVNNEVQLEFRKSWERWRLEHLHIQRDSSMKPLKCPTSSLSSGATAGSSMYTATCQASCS
GLP1R inv ag = acts as inverse agonist at human GLP-1 receptor | P43220 | HEK293 GLP-1R CRE-luciferase, luminescence, 24 h; GLP-1R form is constitutively active | Potency, µM (doses to about 38.3 µM), actives largely listed as inhibitors | hit rate 1.6% among 410,000 | AID 624417; note: nearly all actives have a fitted effect of over 55% in size
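Luminescence readout: a drop in cAMP-driven luciferase signal flags inverse agonism at a constitutively active GLP-1R stably expressed in HEK293. Compound exposure lasted 24 hr at 37 deg C, 5% CO2.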
Hits are given with their value. In the library only some 2.8% were active in any assay of this set; here they are far more common. Calls come from the whole dose curve; as a rule, active = well fitted curve in the direction sought with a large enough effect; inconclusive = small, poorly fitted or top-dose-only effect, or another doubt; inactive = no such curve, though single readings can be large; an effect the other way counts as inactive or inconclusive.

For O=C1CC2C(CCC23OCCO3)c2ccc3ccccc3c21 (configuration not stated) the results were BRCA1 expr up 10µM, HEK293 tox inactive, GLP1R ag inactive and GLP1R inv ag inactive.
`C/C=C/c1ccc(OCCCCN2CC(C)CC(C)C2)c(OC)c1` (configuration not stated) gave BRCA1 expr up inactive, HEK293 tox inconclusive, Mito fusion yeast inactive, GLP1R ag inactive and GLP1R inv ag 11.2µM.
For COCCNc1nc(SC)nc2sc3c(c12)CCN(C)C3 the results were BRCA1 expr up inactive, HEK293 tox inactive, Mito fusion yeast inactive, GLP1R ag inactive and GLP1R inv ag inactive.
`Cc1ccc(CNC(=O)NCc2ccccc2)cc1` gave BRCA1 expr up inactive, HEK293 tox inactive, Mito fusion yeast inactive, GLP1R ag inactive and GLP1R inv ag inactive.
Screening C=CCN1N=C(/C=C/c2ccc(OC)cc2)CCC1=O returned BRCA1 expr up inconclusive, HEK293 tox inactive, Mito fusion yeast inactive, GLP1R ag inactive and GLP1R inv ag inactive.
O=C(Cn1cc(C(=O)C2CC2)c2ccccc21)NCc1ccccc1 was read as BRCA1 expr up 13µM, HEK293 tox inactive, Mito fusion yeast inactive, GLP1R ag inactive and GLP1R inv ag inconclusive.
For CN=C(Nc1ccc(Br)cc1)SC1CC(=O)N(c2ccc(OC)cc2)C1=O (configuration not stated) the results were BRCA1 expr up inactive, HEK293 tox inactive, Mito fusion yeast inactive, GLP1R ag inactive and GLP1R inv ag 11.2µM.
Screening COc1ccc(C(=O)O/N=C(\N)Cc2ccc(Cl)cc2)cc1OC returned BRCA1 expr up inactive, HEK293 tox inconclusive, Mito fusion yeast inactive, GLP1R ag inactive and GLP1R inv ag 7.9µM.
`CN(Cc1ccccc1)C(=O)c1csc(COCCO)n1` gave BRCA1 expr up inactive, HEK293 tox inactive, GLP1R ag inactive and GLP1R inv ag inactive.
`Nc1nc(-c2ccccc2)cs1` gave BRCA1 expr up inactive, HEK293 tox inactive, Mito fusion yeast inactive, GLP1R ag inactive and GLP1R inv ag inactive.
Screening CCCCNC(=O)c1ccc(NC(=O)C2CCCO2)cc1 (configuration not stated) returned BRCA1 expr up inactive, HEK293 tox inactive, Mito fusion yeast inactive, GLP1R ag inactive and GLP1R inv ag inactive.
For Cc1ccc2nc(SCC(=O)N3CCOCC3)[nH]c2c1 the results were BRCA1 expr up inconclusive, HEK293 tox inactive, Mito fusion yeast inactive, GLP1R ag inactive and GLP1R inv ag inactive.
Screening O=C(CCCn1c2ccccc2c(=O)c2ccccc21)Nc1cccc(Cl)c1 returned HEK293 tox inactive and GLP1R inv ag 6.3µM.
COc1ccc(-c2csc(N(CCCN(C)C)C(=O)c3cccs3)n2)cc1 was read as BRCA1 expr up inactive, HEK293 tox inactive, Mito fusion yeast inactive, GLP1R ag inactive and GLP1R inv ag inactive.
Screening CCOc1cc(/C=C2\CCC/C(=C\c3cc(Cl)c(O)c(OCC)c3)C2=O)cc(Cl)c1O returned BRCA1 expr up inactive, HEK293 tox 11.2µM, Mito fusion yeast inactive, GLP1R ag inactive and GLP1R inv ag 10µM.
`COc1ccc(C(c2c(O)ccc3ccccc23)N2CCOCC2)c(OC)c1` (configuration not stated) gave BRCA1 expr up inactive, HEK293 tox inconclusive, Mito fusion yeast inactive, GLP1R ag inactive and GLP1R inv ag 10µM.
Screening COc1cccc(NC(=O)CN(C)C(=O)C23CC4CC(CC(Cl)(C4)C2)C3)c1 returned BRCA1 expr up inactive, HEK293 tox inactive, Mito fusion yeast inactive, GLP1R ag inactive and GLP1R inv ag 7.9µM.
Screening CCOc1ccc(C(=O)C(CCC(CN(C)C)C(=O)c2ccc(OCC)cc2)CN(C)C)cc1 (configuration not stated) returned BRCA1 expr up inactive, HEK293 tox inactive, Mito fusion yeast inactive, GLP1R ag inactive and GLP1R inv ag 1.6µM.
`COc1ccc(-c2nc(C#N)c(NCCN(C)C)o2)cc1` gave BRCA1 expr up inactive, HEK293 tox inactive, GLP1R ag inactive and GLP1R inv ag inactive.
`C=CCNC(=O)CSc1cc([N+](=O)[O-])cc(S(=O)(=O)Cc2ccccc2)c1` gave BRCA1 expr up inactive, HEK293 tox inactive, Mito fusion yeast inactive, GLP1R ag inactive and GLP1R inv ag inactive.
`C1=CCN(c2nc(N3CCOCC3)nc(N3CCCc4ccccc43)n2)CC1` gave BRCA1 expr up inactive, HEK293 tox inactive, GLP1R ag inactive and GLP1R inv ag 11.2µM.
Screening COc1ccc2oc(C(=O)NNC(=O)c3ccc(F)cc3)c(C)c2c1 returned BRCA1 expr up inactive, HEK293 tox inactive, Mito fusion yeast inactive, GLP1R ag inactive and GLP1R inv ag inactive.
`O=C(CN1CCCCC1)Nc1nc(-c2ccc(F)c(F)c2)cs1` gave BRCA1 expr up 7.1µM, HEK293 tox inconclusive, Mito fusion yeast inactive, GLP1R ag inactive and GLP1R inv ag inconclusive.
Screening CCC(=O)Nc1ccc(N2CCN(C(=O)c3ccccc3C)CC2)cc1 returned BRCA1 expr up inactive, HEK293 tox inactive, Mito fusion yeast inactive, GLP1R ag inactive and GLP1R inv ag inactive.
Screening O=C(C/C=N\O)Nc1ccc(Oc2ccccc2)cc1 returned BRCA1 expr up inactive, HEK293 tox inactive, Mito fusion yeast inactive, GLP1R ag inactive and GLP1R inv ag inactive.
For CCCCC(=O)N(C)c1c(CC)nc2c(OCc3ccc(C(F)(F)F)cc3)cccn12 the results were BRCA1 expr up inactive, HEK293 tox inactive, GLP1R ag inactive and GLP1R inv ag 11µM.
For c1ccc(CSCc2cn3ccccc3n2)cc1 the results were BRCA1 expr up 2.82µM, HEK293 tox inactive, Mito fusion yeast inactive, GLP1R ag inactive and GLP1R inv ag inactive.
`CCN1CCN(c2ccc(NC(=O)c3ccc(Cl)c(S(=O)(=O)N4CCCC4)c3)cc2)CC1` gave BRCA1 expr up inactive, HEK293 tox inactive, Mito fusion yeast inactive, GLP1R ag inactive and GLP1R inv ag 3.55µM.
For CCN(CC)C(=O)CCCSc1nnc(Nc2ccccc2F)s1 the results were BRCA1 expr up 4.5µM, HEK293 tox inactive, Mito fusion yeast inactive, GLP1R ag inactive and GLP1R inv ag inactive.
Cc1ccc2c(c1)[C@H]1[C@H](CO2)[C@H](c2ccccc2)[C@]2(C)C(=O)Nc3ccc(Br)cc3C(=O)N12 was read as BRCA1 expr up inactive, HEK293 tox inactive, GLP1R ag inactive and GLP1R inv ag 3.16µM.
Screening CCOc1ccc(N(CC(=O)NCC2CCCO2)S(=O)(=O)c2ccc(Cl)cc2)cc1 (configuration not stated) returned BRCA1 expr up inactive, HEK293 tox inactive, Mito fusion yeast inactive, GLP1R ag inactive and GLP1R inv ag inactive.
CCOC(=O)/C(=N\Nc1ccccc1Cl)N(C)C1CCCCC1 was read as BRCA1 expr up inactive, HEK293 tox inactive, Mito fusion yeast inactive, GLP1R ag inactive and GLP1R inv ag 8.9µM.
Screening COC(=O)c1cc2oc3ccccc3c2n1Cc1nc(-c2ccc(OC)cc2)oc1C returned HEK293 tox inactive and GLP1R inv ag inactive.
